Consider 27 compounds from PubChem BioAssay AID1645850 (National Center for Advancing Translational Sciences (NCATS), 2021).

Inconclusive results are not listed. Unmarked numbers belong to inactive results. The call rests on the fitted dose curve; in most records, active means well fitted curve in the direction sought with a large enough effect in the repeat runs; inconclusive means weak or mixed curves, or another doubt; inactive means no such curve, though single readings can be large or run the other way.

The experiment is described as follows: Comparison of Janus kinase inhibitors to block the type I interferon pathway in human skeletal muscle cells: CTG Counterscreen. The conditions noted are these: human skeletal muscle cells viability, CellTiter-Glo ATP luminescence; series mostly up to 45.9 µM; activity change, negative = cytotoxicity: at the top concentration. The text has this: Assay Submitter (PI): Travis B. Kinder Ph.D.
National Center for Advancing Translational Sciences (NCATS)
The family of Janus kinases (JAK1, JAK2, JAK3, TYK2) mediate signal transduction from cytokine receptors through phosphorylation and activation of intracellular signaling pathways and transcription factors. Small molecule antagonists of JAKs (jakinibs) have been developed with varying selectivity for the use in malignancies and immune regulation. […] We have assayed a library of 48 jakinibs for their ability to inhibit the JAK1/TYK2-dependent type I interferon (IFN) - major histocompatibility complex (MHC) class I pathway in human skeletal muscle cells genome-engineered to fuse a pro-luminescent HiBiT peptide to endogenous MHC class I.
The assay utilized CRISPR/Cas9 genome-engineered immortalized human myoblasts, C25cl48, where a pro-luminescent reporter HiBit was fused to the C-terminus of endogenous MHC class I allele HLA-B*08:01 (HLA-B HiBit myoblasts) (Kinder et al., 2020). HiBit is an 11 amino acid fragment of NanoLuc luminescent reporter (Promega Corporation), and when complexed to the larger LgBit fragment, the reconstituted enzyme produces light in the presence of furimazine substrate. Briefly, HLA-B HiBit myoblasts were plated into 1536-well plates, treated with 4.0 ng/ml human IFN-beta and 48 jakinibs in an 11-point, 1:3 titration with a high final concentration of 46 uM. After 24 hrs of treatment, cells were assayed by CellTiter-Glo Luminescent Cell Viability Assay (Promega) and luminescence measured by a ViewLux 1430 Ultra HTS (Perkin Elmer).
1. Kinder TB, Dranchak PK, Inglese J. High-Throughput Screening to Identify Inhibitors of the Type I Interferon-Major Histocompatibility Complex Class I Pathway in Skeletal Muscle. ACS Chem Biol. 2020 Jul 17;15(7):1974-1986. doi: 10.1021/acschembio.0c00343
PROTOCOL TABLE (as described by Inglese et al., 2007)
SEQUENCE No. (e.g., 1, 2, 3, etc.); PARAMETER (e.g., Cells, Incubation, Reagent, etc.); VALUE; DESCRIPTION
1a; Cells; 5 uL; Seed 250 cells/well with a Multidrop Combi (Thermo Scientific) into two Greiner 1536 well white/solid bottom, high base, TC plates (789173-F) in 5 ul/well of growth medium (GM) without dexamethasone into columns 1+2
1b; Cells; 5 uL; Seed 250 cells/well with a Multidrop Combi (Thermo Scientific) into two Greiner 1536 well white/solid bottom, high base, TC plates (789173-F) in 5 ul/well of GM without dexamethasone + 4 ng/ml IFN-beta into columns 3 - 48. Add metal lids with gas-exchange holes.
2; Incubate; 30 min; Incubate at 37C, 5% CO2, 95% RH
3; Compounds; 23 nl; Transfer DMSO control and library compounds in DMSO with Pin Tool (Wako)
4; Incubate; 24 hrs; Incubate at 37C, 5% CO2, 95% RH
5; Dispense; 2.5 ul; Add CellTiter Glo lytic reagent with a BioRAPTR FRD (Beckman Coulter)
6; Incubate; 10 min; Incubate in the dark at ambient temperature for lysis
7; Detector; 5 sec; Measure luminescence with ViewLux 1430 Ultra HTS (Perkin Elmer). Settings: Exposure = 2 sec, Gain = High, Speed = Slow, Binning = 2X
NOTES (numbers refer to sequence above)
1; HLA-B HiBit myoblasts cultured in GM - 4:1 ratio DMEM Glutamax (Thermo Fisher, 10566) : M199 (Thermo Fisher, 11150), 10% FBS (Hyclone Standard), 1% Pen/Strep, 50 ug/ml fetuin, 10 ng/ml hEGF, 1 ng/ml bhFGF, 10 ug/ml insulin, 0.4 ug/ml dexamethasone (supplements from Promocell, C-39360). […] Recombinant human IFN-beta (Peprotech, 300-02BC) was reconstituted in water, diluted in GM, and aliquots stored at -80C until day of use.
3; Control plate contained DMSO in columns 1 and 4, digitonin (Sigma, D141) cytotoxicity control in DMSO at 20 mM in column 2, and ruxolitinib (Selleckchem, S1378) inhibitor control in DMSO 16-point, 1:2 titration, high concentration = 17 mM in column 3. Digitonin and ruxolitinib stocks were reconstituted at 20 and 50 mM in DMSO and aliquots stored at -20C. […]
`CC[C@@H]1CN(C(=O)NCC(F)(F)F)C[C@@H]1c1cnc2cnc3[nH]ccc3n12`: the “activity change, negative = cytotoxicity” value is -28.6%. With `C[C@@H]1CCN(C(=O)CC#N)C[C@@H]1N(C)c1ncnc2[nH]ccc12`, the “activity change, negative = cytotoxicity” value is 3.19%. As to `CCS(=O)(=O)N1CC(CC#N)(n2cc(-c3ncnc4[nH]ccc34)cn2)C1`, the “activity change, negative = cytotoxicity” value was 1.82%.

As for `CC(C)(C)NS(=O)(=O)c1ccc(-c2ccc3[nH]nc(N)c3c2)cc1`, the “activity change, negative = cytotoxicity” value is 15.9%. On to `Cc1cc(Nc2cc(CN3CCOCC3)c3nc(C)c(Cc4ccc(Cl)cc4F)n3n2)n[nH]1`, for which the “activity change, negative = cytotoxicity” value was -19%. On to `CCn1c(C(=O)N(C2CC2)C2CC2)cc2c3c(ncn3C)c(Nc3cc(C)n(C)n3)nc21`, for which the “activity change, negative = cytotoxicity” value is -17.3%.

As for `CC(C)(C)NC(=O)Nc1cccc(Nc2ncc(F)c(NC(C)(C)CO)n2)c1`, the “activity change, negative = cytotoxicity” value was 6.2%. As for `C=CC(=O)Nc1ccc(F)c(-c2ncnc3[nH]cc(C(=O)OCC)c23)c1`, the figure is 3.28%. As for `NC(=O)c1cnc2[nH]ccc2c1NC1C2CC3C[C@H]1CC(O)(C3)C2` (some centres not stated), the figure is 1.18%; as for `COc1cc2ncnc(Nc3ccc(O)cc3)c2cc1OC`, -2.03%. As for `N#CC[C@H](C1CCCC1)n1cc(-c2ncnc3[nH]ccc23)cn1`, the figure is 8.46%. Consider `CC(C)(O)C(=O)N1CCN(c2ccc(C(F)(F)F)c(C3=C(c4c[nH]c5ccccc45)C(=O)NC3=O)c2)CC1`, for which the “activity change, negative = cytotoxicity” value is -7.18%. With `CN1CCN(c2cccc(Nc3nc4c(-c5ccc(S(C)(=O)=O)cc5)cccn4n3)c2)CC1`, the “activity change, negative = cytotoxicity” value is -4.5%. The figure for `O=C(Nc1ccnc(NC(=O)C2CC2)c1)c1c(Cl)cccc1Cl` is 8.25%; for `CC[C@@](C)(Nc1ccnc(-c2c[nH]c3ncccc23)n1)C(=O)NCC(F)(F)F` it is 5.31%; for `CC(C)(C)c1nc2c3cc[nH]c(=O)c3c3cc(F)ccc3c2[nH]1` it is -11.6%.

For the compound `CC1(C)CN(C(=O)c2ccc(-c3cccc4nc(NC(=O)C5CC5)nn34)cc2)C1`, the “activity change, negative = cytotoxicity” value was 7.08%. Regarding `O=C(Nc1ccc(-c2ccnc(Nc3ccc(N4CCOCC4)cc3)n2)cc1)[C@@H]1CCCN1`, the “activity change, negative = cytotoxicity” value is 12.2%. In the case of `Cn1cc(Nc2nccc(N3C[C@H]4CC[C@@H](C3)N4C(=O)[C@@H]3CC3(F)F)n2)cn1`, the “activity change, negative = cytotoxicity” value is -24.6%. Turning to `[2H]C([2H])([2H])NC(=O)c1nnc(NC(=O)C2CC2)cc1Nc1cccc(-c2ncn(C)n2)c1OC`, the “activity change, negative = cytotoxicity” value was -10.7%.

`CN(C)c1ccc(Nc2nc(N)n(C(=O)c3c(F)cccc3F)n2)cc1`: the “activity change, negative = cytotoxicity” value was -10.4%. In the case of `Cc1oncc1C(=O)Nc1ccc(C(F)(F)F)cc1`, the “activity change, negative = cytotoxicity” value is -6.1%. As for `CCCS(=O)(=O)NC1CC(N(C)c2ncnc3[nH]ccc23)C1` (configuration not stated), the figure is 5.82%. Take `N#CCNC(=O)c1ccc(-c2ccnc(Nc3ccc(N4CCOCC4)cc3)n2)cc1`: the “activity change, negative = cytotoxicity” value is -19.9%. With `CNS(=O)(=O)CC1CCC(N(C)c2ncnc3[nH]ccc23)CC1` (configuration not stated), the “activity change, negative = cytotoxicity” value was 15%.

As to `CCS(=O)(=O)N1CCN(c2ccc(Nc3ncc(C(N)=O)c(NC4CC4)n3)cc2)CC1`, the “activity change, negative = cytotoxicity” value is 1.99%. Take `N#C/C(=C\c1ccc(O)c(O)c1)C(=O)NCc1ccccc1`: the “activity change, negative = cytotoxicity” value was 1.73%.
